{"source": "the OligoGym collection", "data": [{"biological_target": "SLC50A1", "assay": "pooled miR-30 sensor sort-seq; sequence = guide strand", "details": "shRNA", "values": [{"sequence": "TGATTTAGTTTGAATCACCTTA", "sensor-assay potency score (higher = more potent)": 0.457}, {"sequence": "TCTGAGTCGAAACCCATAGAGG", "sensor-assay potency score (higher = more potent)": -1.58}, {"sequence": "TAGTTTGAATCACCTTAGCCAA", "sensor-assay potency score (higher = more potent)": -1.16}, {"sequence": "TTATCCTCAAAGTCATCTCTTG", "sensor-assay potency score (higher = more potent)": -0.683}, {"sequence": "TATAGGGATCTCTGAGTCGAAA", "sensor-assay potency score (higher = more potent)": -1.32}, {"sequence": "TTGGACACCATGATATAGGGAT", "sensor-assay potency score (higher = more potent)": 0.348}, {"sequence": "ATATAGGGATCTCTGAGTCGAA", "sensor-assay potency score (higher = more potent)": -0.899}, {"sequence": "TTAGTTTGAATCACCTTAGCCA", "sensor-assay potency score (higher = more potent)": 0.6}, {"sequence": "TTGATTTAGTTTGAATCACCTT", "sensor-assay potency score (higher = more potent)": -0.06}, {"sequence": "TCGCATGTGCCTGAGGTCCGAG", "sensor-assay potency score (higher = more potent)": -1.22}, {"sequence": "TCTGACGTTGTCCACACTCCGG", "sensor-assay potency score (higher = more potent)": -1.36}]}, {"biological_target": "SLC5A9", "assay": "pooled miR-30 sensor sort-seq; sequence = guide strand", "details": "shRNA", "values": [{"sequence": "TTGTTTAATCTGTCTACACTGA", "sensor-assay potency score (higher = more potent)": -0.279}, {"sequence": "TAGTCCATTGTCTAAGAGCTTT", "sensor-assay potency score (higher = more potent)": -1.07}, {"sequence": "TTAGAGAGTAGGAAGAGGCAGA", "sensor-assay potency score (higher = more potent)": 0.115}, {"sequence": "TGTTGGAACATCCCACTCGGGC", "sensor-assay potency score (higher = more potent)": -1.24}, {"sequence": "TAGGCGTGCAGACCAACTCTGG", "sensor-assay potency score (higher = more potent)": -1.48}, {"sequence": "TTAACAAGTCATGTCTCTCCAA", "sensor-assay potency score (higher = more potent)": -0.0979}, {"sequence": "TGGTCTGTGCACCAACACCAGG", "sensor-assay potency score (higher = more potent)": -1.88}, {"sequence": "TTGTCTAAGAGCTTTCTGCCCA", "sensor-assay potency score (higher = more potent)": -0.317}, {"sequence": "TTCTTTGGCAGACATCAGGGTC", "sensor-assay potency score (higher = more potent)": -0.689}, {"sequence": "AGGAACACCACAAACACTCTGC", "sensor-assay potency score (higher = more potent)": -0.94}, {"sequence": "TTCTACTCTCAAGACACACATT", "sensor-assay potency score (higher = more potent)": -0.868}, {"sequence": "TAACAAGTCATGTCTCTCCAAC", "sensor-assay potency score (higher = more potent)": -0.907}]}, {"biological_target": "SLC6A11", "assay": "pooled miR-30 sensor sort-seq; sequence = guide strand", "details": "shRNA", "values": [{"sequence": "TAGGAGAAAAAGATCTGCGTTC", "sensor-assay potency score (higher = more potent)": -0.00212}, {"sequence": "ATAATTGTTATAACTTCCCAGA", "sensor-assay potency score (higher = more potent)": -0.808}, {"sequence": "TTATCATAGAACCGGTTGCTTC", "sensor-assay potency score (higher = more potent)": -1.38}, {"sequence": "TAGAACTTGATGCCCTCTGAGG", "sensor-assay potency score (higher = more potent)": -1.22}, {"sequence": "TTCACTTGTGAACTGCCCCAGA", "sensor-assay potency score (higher = more potent)": -0.108}, {"sequence": "TTCTGCAGAGACACATGGCTGT", "sensor-assay potency score (higher = more potent)": 0.541}, {"sequence": "TCAATGTTATCATAGAACCGGT", "sensor-assay potency score (higher = more potent)": -0.663}, {"sequence": "TTAACTGTCACCATCCGTGGGC", "sensor-assay potency score (higher = more potent)": 0.397}, {"sequence": "TAGGAGATAACAGACAAGGCTA", "sensor-assay potency score (higher = more potent)": 0.294}, {"sequence": "TACAAGTAGAACTTGATGCCCT", "sensor-assay potency score (higher = more potent)": 0.00476}, {"sequence": "TCATTAACTGTCACCATCCGTG", "sensor-assay potency score (higher = more potent)": -0.565}, {"sequence": "TTCAATGTTATCATAGAACCGG", "sensor-assay potency score (higher = more potent)": -0.488}]}, {"biological_target": "SLC6A17", "assay": "pooled miR-30 sensor sort-seq; sequence = guide strand", "details": "shRNA", "values": [{"sequence": "AAGAAGAACATGACGGACCAGA", "sensor-assay potency score (higher = more potent)": 0.0729}, {"sequence": "ATATATAGTGCCACACACCGAT", "sensor-assay potency score (higher = more potent)": 0.0995}, {"sequence": "TATATAGTGCCACACACCGATG", "sensor-assay potency score (higher = more potent)": -1.62}, {"sequence": "TATAGTAGAGTGTCTCTCCTGG", "sensor-assay potency score (higher = more potent)": 0.772}, {"sequence": "TTGTAGGACACGGAGAGGGTGT", "sensor-assay potency score (higher = more potent)": -0.674}]}]}
